The record followed here is PubChem BioAssay.

Assay [1] concerns Human papillomavirus type 1a protein E7 (residues 44-93). Put plainly: small molecules binding HPV E7 44-93 – biochemical, small-molecule microarray, residues 44-93, 635 nm fluorescence, primary screen (AID 1108).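 Also: E7 fragment applied at 1 µg/mL in TBST for 1 h at 4 C; score combines spot fluorescence with its signal to noise ratio.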 Particulars: fluorescence 635 nm, higher = more signal.
The nature of assay [2]: hepatitis C replication reporter changes, two-sided – Huh7 cells, luciferase reporter, HCV replication inhibitor project, primary screen (AID 1109).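 Also: huh7 hepatoma cells harbouring a luciferase neomycin HCV replicon reporter; luciferase luminescence as measure of HCV replicon replication; test concentration not given here.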 The settings on record: Huh7 HCV replicon luciferase reporter, 48 h; higher = more signal.
The target in assay [3] is Left-right determination factor 2 (Homo sapiens) (UniProt O00292). Put plainly: small molecules binding LEFTY2 protein – biochemical, small-molecule microarray, 635 nm fluorescence scan, primary screen (AID 1110). The settings on record: higher = more signal.
Chain of Left-right determination factor 2 (Homo sapiens) (O00292 whole entry, looked up): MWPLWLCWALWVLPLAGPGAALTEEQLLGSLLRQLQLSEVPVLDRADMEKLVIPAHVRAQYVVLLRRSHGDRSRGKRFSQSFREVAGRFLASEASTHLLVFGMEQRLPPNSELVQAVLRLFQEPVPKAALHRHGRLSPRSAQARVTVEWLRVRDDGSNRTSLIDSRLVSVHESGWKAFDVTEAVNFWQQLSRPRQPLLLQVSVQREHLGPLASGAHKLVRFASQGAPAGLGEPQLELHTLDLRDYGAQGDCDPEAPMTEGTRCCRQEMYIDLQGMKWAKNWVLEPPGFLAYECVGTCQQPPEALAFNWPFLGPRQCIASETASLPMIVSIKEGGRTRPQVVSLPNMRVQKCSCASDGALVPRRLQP
For assay [4], the target named is Calmodulin-1 (Homo sapiens) (UniProt P0DP23). In words: small molecules binding calmodulin-1 with EGTA – biochemical, small-molecule microarray, Cy5-labelled CALM1, profiling panel (AID 1111).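 Also: labelled calmodulin applied in Tris saline Tween buffer holding calcium plus EGTA and DTT.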 The settings on record: Cy5-CALM1 binding fluorescence, higher = more signal.
Assay [5] has the same target. In words: small molecules binding Ca-loaded calmodulin-1 – biochemical, small-molecule microarray, Cy5-labelled CALM1, plus calcium, artefact control for SMM control-protein annotation, profiling panel (AID 1112).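 Also: score merges spot fluorescence with signal to noise from triplicate slides.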 Particulars: Cy5-CALM1 binding fluorescence, higher = more signal.
Assay [6] in a line: probe aWnt5a binding to arrayed compounds – biochemical, biotinylated probe, 635/667 nm fluorescence, primary screen (AID 1113).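 Also: score merges 667 nm fluorescence intensity with signal-to-noise per printed feature.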 The settings on record: small-molecule microarray, higher = more signal.
Assay [7] in a line: probe aShh binding to arrayed compounds – biochemical, biotinylated probe, 635/667 nm fluorescence, primary screen (AID 1114).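 Also: probe is biotin-labelled aShh protein from a stem cell growth factor screen; measures binding of labelled protein to compounds printed on the slide; score merges feature fluorescence at 667 nm with signal-to-noise.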 Particulars: small-molecule microarray, higher = more signal.
Assay [8] in a line: probe aNog binding to arrayed compounds – biochemical, biotinylated probe, 635/667 nm fluorescence, primary screen (AID 1115).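 Also: probe is biotinylated aNog protein used at 0.15 µg/mL for 1 h at 4 C; z-score combines 667 nm fluorescence of each spot with its signal to noise.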 Particulars: small-molecule microarray, higher = more signal.
The target in assay [9] is Torsin-1A-interacting protein 1 (Homo sapiens) (UniProt Q5JTV8). In words: compound microarray binding of lysate hLAP1 – cell lysate, small-molecule microarray, COS7 lysate, 635/667 nm fluorescence, primary screen (AID 1116). The settings on record: 635 nm fluorescence, higher = more signal.
Chain of Torsin-1A-interacting protein 1 (Homo sapiens) (Q5JTV8 whole entry, looked up): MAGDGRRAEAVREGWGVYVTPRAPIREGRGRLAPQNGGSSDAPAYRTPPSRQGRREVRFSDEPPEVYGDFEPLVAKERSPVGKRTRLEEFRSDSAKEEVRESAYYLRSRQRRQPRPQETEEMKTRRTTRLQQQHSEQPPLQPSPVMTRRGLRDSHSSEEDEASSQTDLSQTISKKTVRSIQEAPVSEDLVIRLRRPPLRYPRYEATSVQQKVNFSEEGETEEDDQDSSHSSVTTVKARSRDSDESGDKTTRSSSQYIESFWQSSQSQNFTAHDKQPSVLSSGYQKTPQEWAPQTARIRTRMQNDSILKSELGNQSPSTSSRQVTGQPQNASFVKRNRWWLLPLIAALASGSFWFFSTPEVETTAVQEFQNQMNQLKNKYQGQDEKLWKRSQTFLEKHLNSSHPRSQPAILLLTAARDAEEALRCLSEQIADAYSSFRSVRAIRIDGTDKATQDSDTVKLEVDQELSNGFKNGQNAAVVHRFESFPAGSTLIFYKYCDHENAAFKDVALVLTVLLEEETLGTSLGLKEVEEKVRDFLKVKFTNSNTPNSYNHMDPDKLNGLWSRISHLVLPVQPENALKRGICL
The target of assay [10] is Alpha-bungarotoxin (Bungarus multicinctus) (UniProt P60615). In words: compounds binding labelled alpha-BTX control protein – biochemical, small-molecule microarray, Alexa647 label, 635/667 nm fluorescence, artefact control for SMM control protein annotation, profiling panel (AID 1117). Particulars: alpha-BTX-A647 binding fluorescence, higher = more signal.
Chain of Alpha-bungarotoxin (Bungarus multicinctus) (P60615 whole entry, looked up): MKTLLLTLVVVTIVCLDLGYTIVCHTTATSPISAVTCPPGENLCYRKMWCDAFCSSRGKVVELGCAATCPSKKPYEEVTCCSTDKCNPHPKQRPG
Assay [11] has as its target Albumin (Bos taurus) (UniProt P02769). Put plainly: compounds binding labelled BSA control protein – biochemical, small-molecule microarray, Alexa647 label, 635/667 nm fluorescence, artefact control for SMM control protein annotation, profiling panel (AID 1118).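 Also: score merges 667 nm emission intensity and signal-to-noise per printed compound spot.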 Particulars: BSA-A647 binding, fluorescence 635 nm, higher = more signal.
Assay [12] is described as follows: probe aXIP binding to arrayed compounds – biochemical, NeuroSMM set, 635/667 nm fluorescence, primary screen (AID 1119).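 Also: probe is the protein aXip251-270 applied at 1 µg/mL to compound-printed slides; binding of probe to printed compounds measured as 667 nm fluorescence plus signal to noise.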 The settings on record: small-molecule microarray, higher = more signal, called active from +8 up or from −8 down.
Assay [13] is described as follows: probe aNOTCH3 binding on compound microarray – biochemical, small-molecule microarray, 635/667 nm fluorescence, primary screen (AID 1120).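 Also: probe is a biotin-tagged antibody raised against NOTCH3 rather than NOTCH3 protein; score merges spot fluorescence near 667 nm with spot signal to noise.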 The settings on record: higher = more signal.
The nature of assay [14]: probe aNOTCH2 binding on compound microarray – biochemical, small-molecule microarray, 635/667 nm fluorescence, primary screen (AID 1121).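 Also: score merges feature fluorescence read at 667 nm with its signal to noise.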 Particulars: higher = more signal.
The target of assay [15] is Carbonic anhydrase 2 (Homo sapiens) (UniProt P00918). In words: compounds binding carbonic anhydrase 2 – biochemical, small-molecule microarray, Alexa647-labelled CAII, profiling panel (AID 1122). The settings on record: CAII-A647 binding fluorescence, higher = more signal.
Assay [16] in a line: COS7 lysate on small-molecule microarray, probe aHis, 635 nm (AID 1123).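 Also: z-score combines 667nm fluorescence intensity with signal-to-noise per printed compound spot.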 The settings on record: COS7 cell lysate, fluorescence, higher = more signal.
Assay [17] is described as follows: probe aLAP1 signal on lysate-treated microarray – cell lysate, small-molecule microarray, COS7 lysate, primary screen (AID 1124).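 Also: lysate comes from COS7 cells expressing LAP1 and is applied at 0.3 µg/mL; score merges spot fluorescence near 667 nm with signal-to-noise over triplicate slides.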 The settings on record: probe aLAP1, fluorescence, higher = more signal.
Assay [18] has as its system Sam68 (KHDRBS1). Put plainly: compounds binding KHDRBS1 protein – biochemical, small-molecule microarray, 635 nm fluorescence, primary screen (AID 1125).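 Also: score merges 667 nm channel intensity with signal to noise over triplicate slides.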 The settings on record: higher = more signal.
In assay [19] the test system is Chordin-like protein 2 (CHRDL2). In words: compounds binding chordin-like 2 – biochemical, small-molecule microarray, 635 nm fluorescence, primary screen (AID 1126).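 Also: printed compound slides probed with Chrdl2 protein at 4 µg/mL for 1 h at 4 C; score merges 667 nm emission intensity with signal to noise over three replicate slides.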 The settings on record: fluorescence 635 nm, higher = more signal.
Assay [20] addresses Concanavalin-A (Canavalia ensiformis) (UniProt P02866). Put plainly: compounds binding concanavalin A lectin – biochemical, small-molecule microarray, Alexa647 label, 635 nm, artefact control for SMM control protein annotation, primary screen (AID 1127).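 Also: z combines 667 nm emission intensity with signal-to-noise across three replicate slides.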 Particulars: ConA-A647 binding fluorescence, higher = more signal.

Molecules are shown by their SMILES. The source made the active and inactive calls.

Chain of Concanavalin-A (Canavalia ensiformis) (P02866 whole entry, looked up): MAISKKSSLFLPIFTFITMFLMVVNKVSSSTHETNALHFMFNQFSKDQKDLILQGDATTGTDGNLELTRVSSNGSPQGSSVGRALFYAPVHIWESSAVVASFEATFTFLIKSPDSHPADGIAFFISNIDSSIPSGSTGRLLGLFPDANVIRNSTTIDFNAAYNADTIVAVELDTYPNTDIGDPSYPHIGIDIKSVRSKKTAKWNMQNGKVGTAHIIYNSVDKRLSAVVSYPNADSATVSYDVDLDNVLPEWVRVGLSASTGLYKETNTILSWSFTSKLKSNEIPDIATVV
Chain of Albumin (Bos taurus) (P02769 whole entry, looked up): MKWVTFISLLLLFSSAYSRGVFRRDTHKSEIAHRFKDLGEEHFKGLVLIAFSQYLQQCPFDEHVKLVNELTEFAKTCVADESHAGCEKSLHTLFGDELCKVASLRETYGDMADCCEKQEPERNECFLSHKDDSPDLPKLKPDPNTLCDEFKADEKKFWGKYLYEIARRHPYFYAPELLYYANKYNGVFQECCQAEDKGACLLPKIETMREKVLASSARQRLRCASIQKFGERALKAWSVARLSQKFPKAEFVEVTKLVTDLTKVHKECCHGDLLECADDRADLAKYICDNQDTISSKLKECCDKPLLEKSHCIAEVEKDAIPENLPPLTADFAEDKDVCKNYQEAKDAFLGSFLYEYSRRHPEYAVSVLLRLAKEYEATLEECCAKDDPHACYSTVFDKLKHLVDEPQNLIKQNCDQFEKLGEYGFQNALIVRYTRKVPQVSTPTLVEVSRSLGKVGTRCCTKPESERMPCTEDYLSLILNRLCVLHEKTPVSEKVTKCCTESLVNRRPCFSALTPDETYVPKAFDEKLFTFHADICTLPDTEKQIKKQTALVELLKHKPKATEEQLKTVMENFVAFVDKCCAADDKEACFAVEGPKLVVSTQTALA

Take `COCCOC(=O)N1C(=O)[C@@]2(c3cc(C#CC4(O)CCCCCC4)ccc31)[C@H](C(=O)Nc1nc3ccccc3s1)[C@H]1C(=O)O[C@H](c3ccccc3)[C@H](c3ccccc3)N1[C@@H]2c1ccc(OCCO)cc1`: the composite z-score in assay [1] was 1.31; in assay [3], 0.726; in assay [4], 0.693; in [5], -0.271; in assay [6], -0.169; in assay [7] it was 0.138. For the same compound, the composite z-score in [8] was 0.0824; in [9], -0.105; in [10] it was 1.21; in [11] it was 0.345; in [13], 0.246; in [14], -0.0009. The composite z-score was 0.503 in assay [15]; 0.541 in assay [16]; 0.324 in assay [17]; 1.3 in [18]; 0.637 in assay [19]; 1.1 in [20]. Moreover, in assay [2], the z-score was -2.33. In addition, the composite Z-score in assay [12] is -0.245 (inactive).
As for `COc1ccc([C@H]2OC[C@@H]3CCC(=O)N32)cc1`, the composite z-score in [1] is 0.493; in assay [3] it was 0.556; in assay [4], -0.313; in assay [5], -0.525; in assay [6], -0.18; in assay [7], 0.0062. In addition, the composite z-score was -0.324 in assay [8]; 0.493 in [9]; -0.122 in assay [10]; 0.626 in [11]; 0.0948 in assay [13]; -0.161 in [14]. Besides, the composite z-score was 0.286 in assay [15]; -0.215 in assay [16]; 0.552 in assay [17]; 0.382 in assay [18]; 0.504 in assay [19]; 0.3 in assay [20]. For the same compound, the z-score in [2] is 0.574. In addition, the composite Z-score in assay [12] was 1.42 (inactive).
In the case of `COc1ccc([Si](C)(C)[C@@H]2[C@@H](CC(=O)N3CCC[C@H]3CO)O[C@]3(C(=O)N(Cc4cccc(I)c4)c4ccccc43)[C@H]2C)cc1`, the composite z-score in assay [1] was 1.32; in assay [3], 1.39; in [4], 0.374; in assay [5], 0.935; in assay [6], 0.116; in assay [7], -0.138. Moreover, the composite z-score was -0.0173 in assay [8]; 1.62 in [9]; 0.181 in assay [10]; -0.392 in assay [11]; 0.175 in assay [13]; -0.0956 in assay [14]. Also, the composite z-score in [15] stood at 0.644; in [16], 0.066; in assay [17] it was 0.0817; in assay [18] it was 1.31; in assay [19], 1.45; in [20] it was 0.938. In addition, the z-score in assay [2] was -2.72. For the same compound, the composite Z-score in assay [12] is 0.119 (inactive).
As for `COC(=O)[C@H](Cc1ccccc1)N[C@H](/C=C/C1CC1)[C@@H](O)Cc1ccccc1`, the composite z-score is -0.636 in assay [1]; -0.276 in assay [3]; -0.595 in assay [4]; -1.08 in assay [5]; -0.237 in assay [6]; 0.14 in [7]. Also, the composite z-score in assay [8] was -0.34; in assay [9] it was 0.627; in assay [10], -0.696; in [11], -0.115; in assay [13], 0.392; in [14], -0.193. Also, the composite z-score is -0.36 in assay [15]; 0.369 in [16]; -0.309 in [17]; -0.56 in assay [18]; -0.318 in assay [19]; -0.811 in assay [20]. The same compound had a z-score in assay [2] of -1.02. The composite Z-score in assay [12] was 0.448 (inactive).
Take `O=C1OCC=C[C@H]2OC34C=CCN(CCN5CCOCC5)C(=O)[C@H]3N(CCO)C(=O)[C@@H]4[C@@H]12` (stereo not given in full): the composite z-score was 0.259 in assay [1]; -0.0919 in assay [3]; -0.571 in assay [4]; -0.932 in assay [5]; -0.223 in assay [6]; -0.321 in [7]. Moreover, the composite z-score was -0.384 in [8]; 0.0486 in assay [9]; -0.283 in [10]; -0.263 in [11]; -0.0221 in assay [13]; -0.208 in assay [14]. In addition, the composite z-score in [15] was 0.764; in assay [16], -0.214; in assay [17] it was -0.194; in assay [18], 0.457; in assay [19] it was 0.0881; in assay [20], 0.575. For the same compound, the z-score in assay [2] is 0.289. Further, the composite Z-score in assay [12] is 0.198 (inactive).
Take `COCCCNC(=O)[C@@H]1c2ccccc2C(=O)N(Cc2ccccc2)[C@H]1c1ccc(CO)cc1`: the composite z-score was 0.364 in assay [1]; 0.221 in [3]; -0.448 in [4]; 0.004 in assay [5]; 0.0215 in assay [6]; 0.131 in assay [7]. The composite z-score in assay [8] was -0.69; in assay [9], 1.32; in assay [10] it was -0.222; in [11] it was 0.405; in assay [13] it was 0.235; in [14], 0.13. Moreover, the composite z-score was 0.787 in [15]; 1.48 in [16]; 1.1 in assay [17]; 0.814 in assay [18]; 0.634 in [19]; 0.458 in [20]. This compound also returned a z-score in assay [2] of -0.719. For the same compound, the composite Z-score in [12] is 0.59 (inactive).
